TDP1 cell noCPT: qHTS for Inhibitors of human tyrosyl-DNA phosphodiesterase 1 (TDP1): qHTS in cells in absence of CPT. Potency, µM (doses to about 46.2 µM), inactives show at the top dose activity change, negative = growth inhibition, actives largely listed as inhibitors. AID 686978, 2013. DT40 Tdp1-/- hTDP1 cells, no CPT, ATP luminescence, 48 h. 15% of 420,000 active; further: on the % scale 0 is the no-effect control and ±100 the full control effect; nearly all actives have a fitted effect of over 55% in size
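Growth kinetics read by CellTiter-Glo luminescence after ≥48 hr at 37 °C. Cells: DT40 Tdp1-/- stably carrying human TDP1, 400 per well, compound exposure in the absence of CPT (DMSO vehicle).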
TGFb inhibitor: inhibitors of TGF-b signaling | Potency, µM (doses to about 46.1 µM), inactives show top-dose activity, negative = inhibition, actives largely listed as inhibitors | HepG2 CAGA-GFP TGF-b/SMAD3 reporter, GFP fluorescence, 18 h; TGF-beta stimulated, 500 pg/mL final | AID 588855 | 1.2% of 410,000 active; further: on the % scale 0 is the no-effect control and ±100 the full control effect; nearly all actives have a fitted effect of over 65% in size
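Cell-based qHTS in HEPG2 carrying a CAGA-GFP Smad reporter; compounds added before 500 pg/mL final TGF-beta, 18 h incubation at 37 degrees C, GFP fluorescence quantified per cell by imaging cytometry.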
TDP1 cell CPT: growth inhibition of DT40 Tdp1-/-;hTDP1 cells with camptothecin (screen for TDP1 inhibitors) | Potency, µM (doses to about 46.2 µM), for the others: at the top dose activity change, negative = growth inhibition, hits mostly inhibitors | AID 686979 | chicken DT40 Tdp1-/-;hTDP1 cells + 20 nM CPT, ATP luminescence, 48 h | 12% of 420,000 active; further: on the % scale 0 is the no-effect control and ±100 the full control effect; nearly all actives have a fitted effect of over 55% in size
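Chicken DT40 Tdp1-/- cells stably complemented with human TDP1 were seeded at 400 cells/well in medium containing 20 nM camptothecin, exposed to pin-transferred compounds, and grown at 37 °C for at least 48 hr. Viability was read as ATP luminescence.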
HT1080-NT tox: kills 2HG-producing HT-1080-NT fibrosarcoma cells | HT-1080-NT fibrosarcoma viability, CellTiter-Glo ATP luminescence, 48 h | Potency, µM (highest dose often 46.1 µM), inactives show top-dose activity, negative = less viability, actives largely listed as cytotoxic | 1.6% of 360,000 active | AID 686970;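 further: NT is the 2HG producing partner of a matched IDH1 knockdown line; 0% = DMSO-treated cells and -100% = media-only wells without cells; nearly all actives have a fitted effect of over 55% in size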
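Viability of the 2HG-overproducing fibrosarcoma line after 48 hours of compound exposure at 37 degrees C was determined by luminescence with CellTiter-Glo, and concentration-effect curves were then fitted and categorized.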
HepG2 tox: counter-screen for TGF-b inhibitors: cytotoxicity in HepG2 cells; Potency, µM (doses to about 46.1 µM), for the others: at the highest dose activity change, negative = cytotoxicity, actives largely listed as cytotoxic; 0.76% of 410,000 active; HepG2 CAGA-GFP viability, ATP luminescence, 18 h
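CellTiter-Glo luminescence gave cytotoxicity after 18 hours at 37 degrees C. The cells were HepG2 CAGA-GFP in 1% FBS DMEM, stimulated with 500 pg/mL TGF-beta after compound addition. %Activity was normalised to no-cell wells (complete cell-killing) and DMSO (no toxicity), and curves were fitted and classified.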
HT1080 IDH1KD tx: toxicity to HT-1080 IDH1 knockdown cells (counter line); 2% of 360,000 active; AID 686971; Potency, µM (series often up to 46.1 µM), without a hit: at the highest dose activity, negative = toxicity, actives largely listed as cytotoxic; HT-1080 IDH1 knockdown viability, ATP luminescence, 48 h;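 further: 0% = DMSO wells and -100% = cell-free medium wells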
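Knockdown cells (IDH1KD HT-1080) received compounds 2 h after plating at 750 cells/well and were kept 48 h at 37 °C in 5% FBS RPMI. A CellTiter-Glo luminescence read gave % activity for curve fitting.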
An asterisk follows results filed as active; [ ] = another dose, or the depositor's remark. In the library only some 17% were active in any assay of this set; here they are far more common. The call rests on the fitted dose curve; in most records, active means well fitted curve in the direction sought with a large enough effect; inconclusive means small, poorly fitted or top-dose-only effect, or another doubt; inactive means no such curve, though single readings can be large; an effect the other way counts as inactive or inconclusive. Potency means the concentration at half of the fitted maximal effect.

For CC(C)c1ccc(-c2noc(C3CCCN(C(=O)c4ccc(F)cc4F)C3)n2)cc1 (configuration not stated) the results were TDP1 cell noCPT 21µM*, TGFb inhibitor inconclusive, TDP1 cell CPT inconclusive, HT1080-NT tox -5%[9.24 µM], HepG2 tox -32% and HT1080 IDH1KD tx inconclusive.
For C=CCn1c(=O)c2ccccc2n2c(SCC(=O)Nc3sc(C)c(CC)c3C(=O)OCC)nnc12 the results were TDP1 cell noCPT 16µM*, TGFb inhibitor -3%, TDP1 cell CPT inconclusive, HT1080-NT tox 11%, HepG2 tox 9% and HT1080 IDH1KD tx -1%.
`COc1ccc(-c2nc3ccc(C(=O)NCCCN4CCOCC4)cc3nc2-c2ccc(OC)cc2)cc1` gave TDP1 cell noCPT 23µM*, TGFb inhibitor inconclusive, TDP1 cell CPT inconclusive, HT1080-NT tox -16%, HepG2 tox -97% and HT1080 IDH1KD tx -10%.
`COc1ccc(-c2nnn3c2nc(N2CCCC(C)C2)c2ccccc23)cc1` (configuration not stated) gave TDP1 cell noCPT 29µM*, TGFb inhibitor 7%, TDP1 cell CPT inconclusive and HepG2 tox 0%.
For Cc1ccc(C)c(OCc2cc(C(=O)N3CC[C@@H]4CCCC[C@H]4C3)no2)c1 the results were TDP1 cell noCPT 26µM*, TGFb inhibitor 8%, TDP1 cell CPT inconclusive, HT1080-NT tox 4%, HepG2 tox 0% and HT1080 IDH1KD tx -2%.
`COc1cccc(CNC(=O)CCCCCNC(=O)N2CCn3c2nc2ccccc23)c1` gave TDP1 cell noCPT -28%, TGFb inhibitor -1%, TDP1 cell CPT 16µM*, HT1080-NT tox 5%, HepG2 tox -5% and HT1080 IDH1KD tx 17%.
For C=CCNCC(=O)Nc1sc2c(c1C(=O)Nc1ccc(OC)cc1OC)CCC2 the results were TDP1 cell noCPT inconclusive, TGFb inhibitor -1%, TDP1 cell CPT inconclusive, HT1080-NT tox 10%, HepG2 tox 2% and HT1080 IDH1KD tx 11%.
`CCC(c1nnnn1C1CCCC1)N1CCN(C/C=C/c2ccccc2)CC1` (configuration not stated) gave TDP1 cell noCPT inconclusive, TGFb inhibitor -33%, TDP1 cell CPT inconclusive, HT1080-NT tox 13%, HepG2 tox -23% and HT1080 IDH1KD tx 2%.
`O=C(NCc1cccc(Cl)c1)c1ccc(-n2ccnc2)c2ccoc12` gave TDP1 cell noCPT inconclusive, TGFb inhibitor 0%, TDP1 cell CPT inconclusive, HT1080-NT tox 1%, HepG2 tox -32% and HT1080 IDH1KD tx 2%.
For CCOC(=O)c1sc(NC(=O)c2ccccc2OC)nc1C the results were TDP1 cell noCPT inconclusive, TGFb inhibitor 4%, TDP1 cell CPT 8.2µM*, HT1080-NT tox -1%, HepG2 tox -39% and HT1080 IDH1KD tx -3%.
`COc1ccc(C2CC(c3ccccc3)=NN2C(=O)c2cccs2)cc1` (configuration not stated) gave TDP1 cell noCPT inconclusive, TGFb inhibitor -21%, TDP1 cell CPT 23µM*, HT1080-NT tox inconclusive, HepG2 tox -19% and HT1080 IDH1KD tx inconclusive.
Screening CC(C)(C)OC(=O)NCc1ccc(NC(=O)c2nc[nH]c2C(=O)NCCCNC(=O)c2[nH]cnc2C(=O)Nc2ccc(CNC(=O)OC(C)(C)C)cc2)cc1 returned TDP1 cell noCPT 26µM*, TGFb inhibitor 5%, TDP1 cell CPT 13µM*, HT1080-NT tox -5%, HepG2 tox 8% and HT1080 IDH1KD tx 0%.
Screening CC(CNC(=O)C1CCN(S(=O)(=O)c2ccc3c(ccn3C)c2)CC1)c1ccccc1 (configuration not stated) returned TDP1 cell noCPT -4%, TGFb inhibitor 10%, TDP1 cell CPT -23% and HepG2 tox 2%.
For COc1cccc(-c2nc(NC3CCCC3)c3ccccc3n2)c1O the results were TDP1 cell noCPT 18µM*, TGFb inhibitor inconclusive, TDP1 cell CPT inconclusive, HT1080-NT tox inconclusive, HepG2 tox -44% and HT1080 IDH1KD tx inconclusive.
COc1ccc(CN2C(=O)C(Cc3ccccc3)Nc3ncnc(N4CCN(c5ccccc5)CC4)c32)cc1 (configuration not stated) was read as TDP1 cell noCPT inconclusive, TGFb inhibitor inconclusive, TDP1 cell CPT inconclusive, HT1080-NT tox inconclusive, HepG2 tox -19% and HT1080 IDH1KD tx -7%.
For O=C(C[n+]1ccc(/C=C/c2c[nH]c3ccccc23)c2ccccc21)c1ccccc1 the results were TDP1 cell noCPT inconclusive, TGFb inhibitor -29%, TDP1 cell CPT -8% and HepG2 tox -57%.
For Cc1noc(NS(=O)(=O)c2ccc(NC(=O)c3cc(S(=O)(=O)N(C)c4ccccc4)ccc3Cl)cc2)c1C the results were TDP1 cell noCPT -13%, TGFb inhibitor 0%, TDP1 cell CPT -14%, HT1080-NT tox -3%, HepG2 tox -4% and HT1080 IDH1KD tx 1%.
`CN(CC(=O)Nc1cccc(F)c1)C(=O)c1cc(S(=O)(=O)N(C)C)ccc1N1CCCC1` gave TDP1 cell noCPT -16%, TGFb inhibitor -6%, TDP1 cell CPT -23%, HT1080-NT tox -6%, HepG2 tox -3% and HT1080 IDH1KD tx 1%.
`Cc1nn(-c2ccccc2)c(Cl)c1CN(C(=O)CCl)c1ccc(Cl)cc1` gave TDP1 cell noCPT 6.5µM*, TGFb inhibitor 10µM*, TDP1 cell CPT 7.3µM*, HT1080-NT tox 7.3µM*, HepG2 tox 7.9µM* and HT1080 IDH1KD tx 5.2µM*.
`CCOc1ccccc1NC(=O)CSC1=Nc2ccccc2C2=NC(CC(=O)NC3CCCCC3)C(=O)N12` (configuration not stated) gave TDP1 cell noCPT 21µM*, TGFb inhibitor -27%, TDP1 cell CPT 21µM* and HepG2 tox 0%.
`COc1ccc(C(=O)NCC(c2cccnc2)N2CCc3ccccc32)cc1OC` (configuration not stated) gave TDP1 cell noCPT 21µM*, TGFb inhibitor -31%, TDP1 cell CPT 15µM* and HepG2 tox -39%.
`Cc1ccc(SCc2cn3c(C)csc3n2)cc1` gave TDP1 cell noCPT -18%, TGFb inhibitor -10%, TDP1 cell CPT -18%, HT1080-NT tox 35µM*, HepG2 tox -42% and HT1080 IDH1KD tx inconclusive.
CC(C)(C)c1ccc(C(=O)NNc2ncnc3c2cnn3-c2ccccc2)cc1 was read as TDP1 cell noCPT inconclusive, TGFb inhibitor -2%, TDP1 cell CPT inconclusive and HepG2 tox -1%.
`O=C(Nc1cc2c(cc1C(=O)c1ccccc1Cl)OCCO2)c1ccccc1` gave TDP1 cell noCPT -10%, TGFb inhibitor -11%, TDP1 cell CPT -12% and HepG2 tox -38%.

Compound activity: PubChem, National Center for Advancing Translational Sciences (NCATS)
